# Measured values from the supplement of paper PMC10849652.
# Targets with a hit are over-represented here; the source holds about 7,900 in all. About 0.6% of all pairs of compound and target were hits. Unmarked numbers belong to inactive results.
# Assays:
# Assay in all cases: log2 fold change, soluble protein after heating vs DMSO (PISA); higher = thermal stabilisation; K562 cells, 10 uM, 30 min; active = over 0.2 and 3.5 SD of the protein, either way, in both replicates (recomputed)
# IRAK-1-4 Inhibitor I = compound: C1COCCN1CCN2C3=CC=CC=C3N=C2NC(=O)C4=CC(=CC=C4)[N+](=O)[O-] [IRAK-1-4 Inhibitor I]
# Outline: (§1)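 For each measurement, 10 μM compound was applied for 30 min to K562 cells at 2×10^6 cells/mL. Aliquots were heated for 3 min across 48°C-58°C, pooled, and extracted in PBS with 0.5% NP-40 at 4°C; the supernatant after 21,000xg for 90 min was soluble protein. This was quantified by TMTpro 16plex LC-MS/MS with channel sums equalised, and thermal stability was reported relative to control samples from duplicates, on a log2 fold-change scale.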
# ibrutinib = compound: C=CC(=O)N1CCC[C@@H](n2nc(-c3ccc(Oc4ccccc4)cc3)c3c(N)ncnc32)C1 [ibrutinib]
# Outline: as §1
# [1] = compound: CC(=O)c1cnc2ccc(-c3cc(Cl)c(O)c(Cl)c3)nc2c1N[C@H]1CC[C@H](CN(C)C)CC1
# Outline: as §1
# ralimetinib = compound: CC(C)(C)Cn1c(N)nc2ccc(-c3[nH]c(C(C)(C)C)nc3-c3ccc(F)cc3)nc21 [ralimetinib]
# Outline: as §1
# [2] = compound: CC(C)(O)CC(=O)NCCn1ccc2ncnc(Nc3ccc(Oc4cccc(C(F)(F)F)c4)c(Cl)c3)c21
# Outline: as §1
# [3] = compound: CC(C)C1=C2N=C(C=C(N2N=C1)NCC3=CC=CC=C3)NCCCCCCN
# Outline: as §1
# [4] = compound: CC(C)C[C@@H](C=O)NC(=O)[C@H](CC(C)C)NC(=O)[C@H](CC(C)C)NC(=O)OCc1ccccc1
# Outline: as §1
# pinometostat = compound: CC(C)N(C[C@H]1O[C@@H](n2cnc3c(N)ncnc32)[C@H](O)[C@@H]1O)[C@H]1C[C@@H](CCc2nc3cc(C(C)(C)C)ccc3[nH]2)C1 [pinometostat]
# Outline: as §1
# [5] = compound: CC1=C(C(CC(=O)N1)C2=CC=C(C=C2)C(F)(F)F)C(=O)NC3=C(C=C4C(=C3)C=NN4)F
# Outline: as §1
# [6] = compound: CC1=C(C2=C(C=C1)C(=O)C3=CC=CC=C3N2CCCN)C
# Outline: as §1
# [7] = compound: CC1=C(C=C(C=C1)NC(=O)C2=CC(=CC=C2)C(C)(C)C#N)NC3=CC4=C(C=C3)N=CN(C4=O)C
# Outline: as §1
# [8] = compound: CC1=C(C=C(C=C1)NC(=O)C2=CC(=CC=C2)N(C)C)NC(=O)C3=CC=C(C=C3)O
# Outline: as §1
# [9] = compound: CC1=CC=C(C=C1)SC2=C3C=C(SC3=CN=C2)C(=O)N
# Outline: as §1
# [10] = compound: CC1=NC(=CC=C1)C2=C(N=C(N2)C(C)(C)C)C3=CC4=NC=CN=C4C=C3
# Outline: as §1
# Nexturastat A = compound: CCCCN(Cc1ccc(C(=O)NO)cc1)C(=O)Nc1ccccc1 [Nexturastat A]
# Outline: as §1
# vemurafenib = compound: CCCS(=O)(=O)Nc1ccc(F)c(C(=O)c2c[nH]c3ncc(-c4ccc(Cl)cc4)cc23)c1F [vemurafenib]
# Outline: as §1
# [11] = compound: CCCS(=O)(=O)Nc1ccc(F)c(C(=O)c2c[nH]c3ncc(Cl)cc23)c1F
# Outline: as §1
# [12] = compound: CCCc1cc(C)[nH]c(=O)c1CNC(=O)c1cc(-c2ccnc(N3CCN(C)CC3)c2)cc2c1cnn2C(C)C
# Outline: as §1
# givinostat = compound: CCN(CC)Cc1ccc2cc(COC(=O)Nc3ccc(C(=O)NO)cc3)ccc2c1 [givinostat]
# Outline: as §1
# barasertib = compound: CCN(CCCOc1ccc2c(Nc3cc(CC(=O)Nc4cccc(F)c4)[nH]n3)ncnc2c1)CCOP(=O)(O)O [barasertib]
# Outline: as §1
# Chain of UniProt O14981 (O14981 whole entry, looked up): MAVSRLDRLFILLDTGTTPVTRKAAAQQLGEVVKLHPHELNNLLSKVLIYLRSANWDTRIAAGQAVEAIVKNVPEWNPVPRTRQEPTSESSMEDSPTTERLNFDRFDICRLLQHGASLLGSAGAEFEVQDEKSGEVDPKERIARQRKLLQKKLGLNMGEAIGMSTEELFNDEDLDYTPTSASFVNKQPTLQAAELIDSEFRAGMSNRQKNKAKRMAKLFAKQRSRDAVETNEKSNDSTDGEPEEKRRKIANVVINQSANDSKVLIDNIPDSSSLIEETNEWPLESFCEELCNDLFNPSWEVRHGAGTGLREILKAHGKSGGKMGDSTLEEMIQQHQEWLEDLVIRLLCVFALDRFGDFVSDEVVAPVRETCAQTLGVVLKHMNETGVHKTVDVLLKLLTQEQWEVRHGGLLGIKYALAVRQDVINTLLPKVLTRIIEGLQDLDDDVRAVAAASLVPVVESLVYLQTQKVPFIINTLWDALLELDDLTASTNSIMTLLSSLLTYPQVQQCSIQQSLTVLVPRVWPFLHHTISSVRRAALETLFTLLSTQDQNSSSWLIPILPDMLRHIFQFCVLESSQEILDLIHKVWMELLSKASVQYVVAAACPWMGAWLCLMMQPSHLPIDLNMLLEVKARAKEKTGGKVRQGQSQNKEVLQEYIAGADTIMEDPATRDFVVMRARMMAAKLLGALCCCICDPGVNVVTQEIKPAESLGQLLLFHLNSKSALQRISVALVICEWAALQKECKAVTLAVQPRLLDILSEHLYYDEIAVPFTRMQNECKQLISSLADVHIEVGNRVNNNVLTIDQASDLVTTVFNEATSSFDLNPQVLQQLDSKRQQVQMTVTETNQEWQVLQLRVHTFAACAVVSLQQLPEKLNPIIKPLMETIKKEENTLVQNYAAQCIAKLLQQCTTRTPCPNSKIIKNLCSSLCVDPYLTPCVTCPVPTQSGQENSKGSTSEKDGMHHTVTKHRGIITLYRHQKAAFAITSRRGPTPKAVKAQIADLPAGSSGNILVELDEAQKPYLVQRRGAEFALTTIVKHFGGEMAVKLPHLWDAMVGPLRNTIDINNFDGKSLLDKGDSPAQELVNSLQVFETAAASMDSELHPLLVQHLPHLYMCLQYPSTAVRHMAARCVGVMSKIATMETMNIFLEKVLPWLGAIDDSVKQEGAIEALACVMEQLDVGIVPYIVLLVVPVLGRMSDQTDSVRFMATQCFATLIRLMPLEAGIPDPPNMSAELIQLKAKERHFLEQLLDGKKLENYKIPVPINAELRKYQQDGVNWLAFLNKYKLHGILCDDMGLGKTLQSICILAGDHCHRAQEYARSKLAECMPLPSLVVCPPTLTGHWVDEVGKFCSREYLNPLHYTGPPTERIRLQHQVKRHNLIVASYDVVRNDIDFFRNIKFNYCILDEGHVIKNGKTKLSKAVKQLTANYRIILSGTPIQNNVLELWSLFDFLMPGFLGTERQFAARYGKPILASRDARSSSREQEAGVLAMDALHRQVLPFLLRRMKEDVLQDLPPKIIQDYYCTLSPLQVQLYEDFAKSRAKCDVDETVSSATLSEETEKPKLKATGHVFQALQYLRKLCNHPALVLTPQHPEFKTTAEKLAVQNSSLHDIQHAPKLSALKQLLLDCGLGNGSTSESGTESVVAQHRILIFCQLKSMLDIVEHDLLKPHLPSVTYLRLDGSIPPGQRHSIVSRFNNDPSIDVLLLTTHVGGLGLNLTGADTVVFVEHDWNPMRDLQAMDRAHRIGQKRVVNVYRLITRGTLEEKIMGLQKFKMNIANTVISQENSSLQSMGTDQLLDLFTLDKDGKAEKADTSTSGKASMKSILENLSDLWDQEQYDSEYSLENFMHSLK
# Chain of UniProt Q9UEY8 (Q9UEY8 whole entry, looked up): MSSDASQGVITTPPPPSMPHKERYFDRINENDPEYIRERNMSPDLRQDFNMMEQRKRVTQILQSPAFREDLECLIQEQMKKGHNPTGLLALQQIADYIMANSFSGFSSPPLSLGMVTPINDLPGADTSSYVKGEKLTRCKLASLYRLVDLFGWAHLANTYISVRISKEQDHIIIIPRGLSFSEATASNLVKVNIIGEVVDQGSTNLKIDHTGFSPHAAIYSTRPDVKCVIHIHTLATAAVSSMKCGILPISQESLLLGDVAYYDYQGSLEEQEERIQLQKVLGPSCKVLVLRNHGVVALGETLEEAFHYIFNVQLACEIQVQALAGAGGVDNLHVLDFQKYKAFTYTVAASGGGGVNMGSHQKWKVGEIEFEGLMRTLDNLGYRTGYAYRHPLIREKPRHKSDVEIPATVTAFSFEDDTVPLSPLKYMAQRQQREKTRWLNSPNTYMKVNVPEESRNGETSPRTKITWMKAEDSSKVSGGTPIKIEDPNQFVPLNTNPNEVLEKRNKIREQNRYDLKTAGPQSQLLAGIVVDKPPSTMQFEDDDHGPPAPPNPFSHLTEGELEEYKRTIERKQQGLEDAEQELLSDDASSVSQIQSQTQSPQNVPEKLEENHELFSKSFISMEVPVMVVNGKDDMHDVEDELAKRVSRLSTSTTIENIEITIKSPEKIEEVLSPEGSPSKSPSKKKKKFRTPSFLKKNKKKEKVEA
# Chain of UniProt O43865 (O43865 whole entry, looked up): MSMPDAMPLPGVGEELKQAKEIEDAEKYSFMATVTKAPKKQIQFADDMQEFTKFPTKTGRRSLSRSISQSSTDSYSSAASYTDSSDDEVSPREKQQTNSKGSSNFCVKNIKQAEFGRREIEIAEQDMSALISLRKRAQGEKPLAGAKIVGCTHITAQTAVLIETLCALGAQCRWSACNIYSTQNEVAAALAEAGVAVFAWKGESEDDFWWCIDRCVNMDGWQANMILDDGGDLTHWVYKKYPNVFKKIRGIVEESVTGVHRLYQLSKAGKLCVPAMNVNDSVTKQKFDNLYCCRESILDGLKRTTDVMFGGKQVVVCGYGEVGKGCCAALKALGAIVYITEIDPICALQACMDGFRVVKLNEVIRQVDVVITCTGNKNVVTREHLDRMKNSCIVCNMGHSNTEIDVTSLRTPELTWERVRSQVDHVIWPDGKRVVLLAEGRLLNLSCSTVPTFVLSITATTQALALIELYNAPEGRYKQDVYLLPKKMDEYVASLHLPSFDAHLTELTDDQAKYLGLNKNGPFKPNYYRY
# Chain of UniProt Q9NYF8 (Q9NYF8 whole entry, looked up): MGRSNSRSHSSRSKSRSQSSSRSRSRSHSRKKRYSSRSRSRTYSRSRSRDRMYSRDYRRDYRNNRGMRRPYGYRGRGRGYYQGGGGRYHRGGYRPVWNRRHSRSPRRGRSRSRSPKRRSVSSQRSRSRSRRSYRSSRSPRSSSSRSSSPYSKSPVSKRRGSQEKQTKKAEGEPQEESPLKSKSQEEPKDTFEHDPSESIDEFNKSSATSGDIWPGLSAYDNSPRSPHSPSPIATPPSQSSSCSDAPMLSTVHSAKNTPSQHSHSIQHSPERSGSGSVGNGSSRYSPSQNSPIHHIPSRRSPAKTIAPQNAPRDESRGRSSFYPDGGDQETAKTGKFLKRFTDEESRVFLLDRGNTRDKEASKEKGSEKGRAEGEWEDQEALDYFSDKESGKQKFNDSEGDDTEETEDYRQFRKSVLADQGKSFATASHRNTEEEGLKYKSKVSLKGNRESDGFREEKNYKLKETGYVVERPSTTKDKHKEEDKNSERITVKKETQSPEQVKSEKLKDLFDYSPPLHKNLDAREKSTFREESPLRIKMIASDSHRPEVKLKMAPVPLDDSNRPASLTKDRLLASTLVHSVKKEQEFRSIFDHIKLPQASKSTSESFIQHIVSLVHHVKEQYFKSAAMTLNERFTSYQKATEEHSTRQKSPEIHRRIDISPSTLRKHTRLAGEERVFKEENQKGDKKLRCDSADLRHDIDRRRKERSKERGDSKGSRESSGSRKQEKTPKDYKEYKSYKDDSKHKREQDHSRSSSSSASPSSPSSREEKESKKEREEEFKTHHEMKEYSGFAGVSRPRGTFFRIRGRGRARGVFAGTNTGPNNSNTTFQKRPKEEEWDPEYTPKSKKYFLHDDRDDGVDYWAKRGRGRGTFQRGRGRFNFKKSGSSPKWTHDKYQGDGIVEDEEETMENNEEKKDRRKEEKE
# Chain of UniProt P11310 (P11310 whole entry, looked up): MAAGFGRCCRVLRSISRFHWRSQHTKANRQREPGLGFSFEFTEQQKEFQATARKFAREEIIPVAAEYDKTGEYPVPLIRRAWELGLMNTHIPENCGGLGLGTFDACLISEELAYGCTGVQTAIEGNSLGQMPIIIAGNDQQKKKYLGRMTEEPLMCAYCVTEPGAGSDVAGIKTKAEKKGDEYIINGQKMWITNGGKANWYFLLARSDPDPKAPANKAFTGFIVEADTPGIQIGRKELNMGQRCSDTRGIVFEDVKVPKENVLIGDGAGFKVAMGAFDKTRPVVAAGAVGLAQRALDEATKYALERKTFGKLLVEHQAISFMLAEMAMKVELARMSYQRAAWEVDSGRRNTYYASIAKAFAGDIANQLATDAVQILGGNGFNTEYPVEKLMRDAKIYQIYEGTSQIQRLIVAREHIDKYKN
# Chain of UniProt Q9BRQ8 (Q9BRQ8 whole entry, looked up): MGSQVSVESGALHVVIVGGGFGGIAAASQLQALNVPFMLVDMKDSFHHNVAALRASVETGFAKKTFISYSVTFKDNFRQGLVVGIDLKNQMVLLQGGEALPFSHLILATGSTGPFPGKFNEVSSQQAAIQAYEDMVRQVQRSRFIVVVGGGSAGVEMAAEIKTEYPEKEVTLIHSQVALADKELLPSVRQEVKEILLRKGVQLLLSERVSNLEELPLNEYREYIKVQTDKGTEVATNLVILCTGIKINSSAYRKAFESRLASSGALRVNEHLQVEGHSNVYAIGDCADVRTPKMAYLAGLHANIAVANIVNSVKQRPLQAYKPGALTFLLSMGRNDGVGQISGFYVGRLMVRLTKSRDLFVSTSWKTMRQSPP
# Chain of UniProt Q66PJ3 (Q66PJ3 whole entry, looked up): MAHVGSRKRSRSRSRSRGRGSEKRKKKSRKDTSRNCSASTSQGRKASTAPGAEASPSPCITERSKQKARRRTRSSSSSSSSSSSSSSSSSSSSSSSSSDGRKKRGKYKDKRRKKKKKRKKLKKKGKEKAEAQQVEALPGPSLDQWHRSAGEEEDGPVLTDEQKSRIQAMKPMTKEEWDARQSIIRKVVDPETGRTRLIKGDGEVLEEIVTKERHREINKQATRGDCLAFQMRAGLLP
Target,log2 fold change (IRAK-1-4 Inhibitor I),log2 fold change (ibrutinib),log2 fold change [1],log2 fold change (ralimetinib),log2 fold change [2],log2 fold change [3],log2 fold change [4],log2 fold change (pinometostat),log2 fold change [5],log2 fold change [6],log2 fold change [7],log2 fold change [8],log2 fold change [9],log2 fold change [10],log2 fold change (Nexturastat A),log2 fold change (vemurafenib),log2 fold change [11],log2 fold change [12],log2 fold change (givinostat),log2 fold change (barasertib)
ATP6V0A2 (UniProt Q9Y487),-0.006,-0.026,-0.017,0.057,-0.01,-0.297 (active),0.049,0.054,0.008,0.003,0.021,0.016,0.006,-0.013,0.024,0.026,0.014,0.014,0.02,0.008
BCLAF1 (UniProt Q9NYF8),-0.265,0.016,-0.503 (active),0.124,0.094,-0.353,-0.027,-0.039,0.021,-0.076,0.012,-0.102,0.004,0.128,0.098,0.225,0.097,0.009,0.137,-0.071
ATAD1 (UniProt Q8NBU5),-0.007,0.011,-0.081,0.238 (active),-0.083,-0.077,0.038,0.041,-0.083,0.054,0.019,-0.034,0.012,-0.012,-0.305,0.076,0.022,0.045,0.046,0.055
APPL1 (UniProt Q9UKG1),0.016,-0.067,-0.074,-0.024,0.037,0.006,0.069,0.059,-0.15,-0.011,0.012,0.008,0.035,0.015,-0.032,0.066,0.017,-0.033,0.039,0.02
BAP1 (UniProt Q92560),-0.038,-0.056,-0.125,0.06,-0.014,-0.217,0.048,0.163,-0.116,-0.17,-0.067,-0.088,-0.149,-0.058,0.403 (active),-0.089,-0.055,0.085,0.495 (active),-0.019
BCCIP (UniProt Q9P287),-0.025,-0.063,-0.06,-0.005,0.002,0.035,0.015,0.073,-0.041,0.255 (active),-0.023,-0.015,-0.009,-0.01,-0.002,0.02,0.036,-0.004,0.035,0.033
ATP13A2 (UniProt Q9NQ11),0.04,0.074,0.007,-0.033,-0.03,-0.511 (active),0.011,0.063,0.044,0.181,0.017,0.009,0.035,0.055,0.001,0.085,-0.037,0.014,-0.044,-0.052
ACBD6 (UniProt Q9BR61),-0.072,0.009,0.477 (active),-0.169,-0.068,0.173,0.159,0.008,0.023,0.074,0.039,-0.04,0.139,0.067,0.28,0.029,0.022,0.127,-0.011,0.018
AIFM2 (UniProt Q9BRQ8),0.011,-0.008,0,-0.005,0.189,0.161,-0.061,0.044,-0.062,0.021,0.013,0,0,-0.017,0.019,-0.036,-0.026,0.021,0.011,-0.024
ADD3 (UniProt Q9UEY8),0.063,0.025,-0.29 (active),-0.011,0.008,0.097,0.018,-0.034,0.019,0.014,0.024,0.016,-0.015,-0.003,0.021,-0.021,0.006,-0.013,-0.043,-0.01
BTAF1 (UniProt O14981),0.021,0.029,0.022,-0.043,-0.168,-0.131,0.01,-0.011,0.003,-0.087,-0.033,0.07,-0.035,0.011,-0.064,-0.003,0.041,-0.018,0.009,0.038
AHCYL1 (UniProt O43865),0.035,0.062,0.337 (active),0.008,-0.016,0.014,0.001,-0.048,-0.033,-0.004,-0.103,0.003,-0.061,0.011,0.014,-0.029,-0.015,-0.039,-0.026,-0.036
ARL6IP4 (UniProt Q66PJ3),0.049,0.026,0.018,0.01,0,0.075,0.021,-0.03,0.064,0.049,-0.048,0.016,-0.005,0,0.001,-0.07,-0.019,-0.038,0.005,-0.01
ANKRD29 (UniProt Q8N6D5),-0.001,-0.18,0.026,-0.057,-0.15,0.007,-0.153,-0.012,0.009,0.024,0.046,0.022,0.027,-0.035,0.371,-0.064,-0.031,-0.073,0.247,-0.124
APOBEC3G (UniProt Q9HC16),-0.064,0.103,-0.111,0.128,0.075,0.046,0.077,0.11,-0.09,-0.492 (active),-0.019,0.069,-0.064,-0.014,0.172,0.069,-0.083,0.051,0.129,0.019
ACADM isoform 2 (UniProt P11310),0.028,0.034,-0.013,-0.068,-0.043,0.051,-0.001,-0.085,-0.006,0,-0.018,-0.024,0.001,0.017,0.009,0.009,-0.015,-0.042,-0.033,0
